In PubChem BioAssay AID1508608 (The Scripps Research Institute Molecular Screening Center, 2020):
In all, about 2,300 compounds went through this assay and about 20 (0.9%) were called active.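 The calls were made as follows: active = mean activation across replicates above 26.72%, the hit cutoff set for this confirmation screen; inactive = the rest.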 The full list was thinned out, with actives kept by preference.

Target: G-protein coupled receptor 151 (Homo sapiens) (UniProt Q8TDV0)
Experiment: GPR151 activators, triplicate retest, confirmation, cell-based, PathHunter beta-arrestin, luminescence, set 2 (AID 1508608);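 also: 0% = plate median of compound wells and 100% = EA reagent high control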
Settings: GPR151 PathHunter beta-arrestin cells, 90 min, at 11.2 µM, stronger effect = higher value, 100% = signal from added EA reagent

Chain of G-protein coupled receptor 151 (Homo sapiens) (Q8TDV0 whole entry, looked up): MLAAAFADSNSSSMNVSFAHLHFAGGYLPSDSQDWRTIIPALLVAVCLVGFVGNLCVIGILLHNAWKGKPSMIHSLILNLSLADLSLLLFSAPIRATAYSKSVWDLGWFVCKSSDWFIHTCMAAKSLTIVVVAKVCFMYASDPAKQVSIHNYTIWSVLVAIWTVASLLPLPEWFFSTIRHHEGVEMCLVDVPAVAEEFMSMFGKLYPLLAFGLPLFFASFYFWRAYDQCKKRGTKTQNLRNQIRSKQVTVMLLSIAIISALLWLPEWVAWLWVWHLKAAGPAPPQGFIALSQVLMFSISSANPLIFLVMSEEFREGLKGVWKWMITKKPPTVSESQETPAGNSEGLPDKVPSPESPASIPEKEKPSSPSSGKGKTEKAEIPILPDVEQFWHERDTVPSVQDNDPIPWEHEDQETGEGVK

Compound	activation
O=C(CSc1nc(-c2ccccc2)cn1-c1ccccc1)Nc1ccccc1Cl	6.36% (inactive)
CC(=O)C1C(c2cccc([N+](=O)[O-])c2)c2c(n[nH]c2C)CC1(C)O (stereo not drawn)	0.19% (inactive)
CCOC(=O)c1cnc2ccc(OCC)cc2c1Nc1ccccc1OC	0.37% (inactive)
CCCCOC(=O)c1ccc(N2C(=O)c3cccc([N+](=O)[O-])c3C2=O)cc1	-3.4% (inactive)
Cc1ccc(-c2cc(=O)c3cc(Cl)ccc3o2)cc1	-6.67% (inactive)
COc1ccc(C(=O)N(c2ccc(C)cc2)S(=O)(=O)c2ccc(C)cc2)cc1OC	6.29% (inactive)
O=C(NCCc1ccccc1)c1cc(S(=O)(=O)N2CCOCC2)ccc1F	-1.01% (inactive)
CC(=O)c1c(C)[nH]c(C(=O)N2CCCC(C)C2)c1C (stereo not drawn)	-1.56% (inactive)
COc1cc(Nc2ccnc(Nc3ccc(N4CCOCC4)cc3)n2)cc(OC)c1OC	4.44% (inactive)
COc1ccc(CCNc2ccnc(Nc3ccc(-n4ccnc4)cc3)n2)cc1	38.8% (active)
COc1ccc(CCNC(=O)Cn2ncn3cccc3c2=O)cc1OC	3.19% (inactive)
Cc1ccc(NC(=O)/C(=C\c2ccco2)NC(=O)c2cccc(C)c2)cc1	0.99% (inactive)
CCC(C)NC(=O)c1cc(=O)[nH]c2ccc(Br)cc12 (stereo not drawn)	88.5% (active)
Cc1sc2ncn(CC(=O)Nc3ccc(Oc4ccc(Cl)cc4)cc3)c(=O)c2c1C	2.02% (inactive)
S=c1[nH]nc(OCc2ccc(Cl)cc2Cl)n1-c1ccccc1	-1.15% (inactive)
COC(=O)Cn1c(CN2CCOCC2)nc2c1c(=O)n(C)c(=O)n2C	-2.55% (inactive)
O=C(Nc1nc2c(s1)-c1cccc3cccc-2c13)C1CC1	-2.94% (inactive)
CCCOC1CCCN(Cc2c(C(=O)N(C)CCc3ccccc3)nc3sccn23)C1 (stereo not drawn)	6.38% (inactive)
O=C(O)c1c(CNCCCSC2CCCCC2)c2ccccc2n1Cc1ccccc1	3.46% (inactive)
CCCOC(=O)CSC1=C(C#N)C(c2ccco2)C(C(=O)Nc2ccc(Cl)cc2)=C(C)N1 (stereo not drawn)	-4.25% (inactive)
COc1ccc(C(=O)NC(C)c2csc(C)n2)cc1OC1CCN(C(C)=O)CC1 (stereo not drawn)	1.6% (inactive)
COc1ccccc1C1SC(NC(C)=O)=NN1C(C)=O (stereo not drawn)	4.02% (inactive)

Compound	activation
Cc1ccc(NC(=O)c2ccccc2F)c(Br)c1	-2.79% (inactive)
Cc1ccccc1OCC(=O)Nc1ccc(N2C(=O)c3ccc([N+](=O)[O-])cc3C2=O)cc1	6.85% (inactive)
Cn1nc2c(c1C(=O)NCC1CC(Cc3cccc(F)c3)=NO1)CCCC2 (stereo not drawn)	-2% (inactive)
COc1ccc(NC(=O)c2cc3c(CO)cnc(C)c3oc2=N)cc1Cl	-0.43% (inactive)
O=C1CSc2ccc(C(=O)N3CCc4ccccc4C3)cc2N1	-0.36% (inactive)
OCCC1CN(Cc2ccc3nonc3c2)CCN1Cc1ccc(F)c(F)c1 (stereo not drawn)	11.5% (inactive)
CC(C)CCN1C(=O)C(C)(C)COc2cc(NC(=O)c3ccc4c(c3)OCO4)ccc21	-3.7% (inactive)
Cc1cc(Nc2ccc(N3CCOCC3)cc2)nc(Nc2ccc(-n3ccnc3)cc2)n1	17.5% (inactive)
CC[n+]1c(/C=C2\Sc3ccc(C)cc3N2CCO)ccc2ccccc21	31.2% (active)
Cc1ccc(S(=O)(=O)c2cc3cc([N+](=O)[O-])ccc3oc2=O)cc1C	-3.29% (inactive)
CC(=O)c1cccc(NC(=O)Oc2ccccc2)c1	2.16% (inactive)
CC(C)C[C@@H]1NC(=O)[C@H]2CN(Cc3cn(C)nc3-c3ccccc3)CCN2C1=O	3.84% (inactive)
O=S(=O)(c1ccc(-c2csc(=Nc3cccc(Cl)c3)n2CCCO)cc1)N1CCCCC1	14.5% (inactive)
CNc1nc2c(-c3ccc(Cl)cc3)nnn2c2ccccc12	16.9% (inactive)
CCN(CC)S(=O)(=O)c1ccc(C(=O)Nc2nc3ccc([N+](=O)[O-])cc3s2)cc1	2.56% (inactive)
COC(=O)C1(C(F)(F)F)N=C2C=C(C)C=CN2C(c2ccc(C)cc2)=N1 (stereo not drawn)	3.12% (inactive)
Cc1ccc(COc2cccc3c2CCN(C)C3=O)cc1	-4.68% (inactive)
CCC1Oc2ccccc2N(CC(=O)NC2CCCCCC2)C1=O (stereo not drawn)	-3.51% (inactive)
CCc1ccccc1NC(=S)N(CCc1ccc(OC)c(OC)c1)Cc1cccnc1	12% (inactive)
COc1ccc(NC(=O)C(C)N(c2ccc(Oc3ccccc3)cc2)S(C)(=O)=O)cc1 (stereo not drawn)	1.83% (inactive)
O=C(c1ccccc1)c1cc2cc(Cl)ccc2oc1=O	1.99% (inactive)
COc1cc(NC(=O)c2nn3c(C(F)(F)F)cc(-c4ccco4)nc3c2Cl)c(OC)cc1Cl	-0.24% (inactive)

Compound	activation
COc1ccc(CCNc2cc(C)nc(Nc3ccc(-n4ccnc4)cc3)n2)cc1	41.2% (active)
CC(NC(=O)c1ccco1)c1nnc2n1CCN(Cc1cccc(F)c1)CC2 (stereo not drawn)	17.5% (inactive)
Cn1ncc2c(NCCc3ccc(Cl)cc3Cl)ncnc21	27.9% (active)
CCCc1c(C)nc2c(C(=O)NCc3ccc(F)cc3)c[nH]n2c1=O	4.27% (inactive)
CC1=C(C(=O)OCc2ccco2)C(c2ccc(F)cc2)NC(=O)N1 (stereo not drawn)	3.69% (inactive)
CCOc1ccc(-c2cc(C(=O)N/N=C/c3ccc(O)c(OCC)c3)[nH]n2)cc1	-0.84% (inactive)
Cc1cc(Nc2ccc3c(c2)OCO3)nc(Nc2ccc(N3CCOCC3)cc2)n1	12.3% (inactive)
COc1ccccc1OCC(=O)n1nc(C)cc1C	-1.85% (inactive)
CCC(=O)N1CCc2cc(S(=O)(=O)Nc3cccc(C)c3)ccc21	-1.7% (inactive)
CC(C)CC(NC(=O)C(C)NC(=O)CNC(=O)C(NC=O)C(C)C)C(=O)NC(C)C(=O)NC(C(=O)NC(C(=O)NC(C(=O)NC(Cc1c[nH]c2ccccc12)C(=O)NC(CC(C)C)C(=O)NC(Cc1c[nH]c2ccccc12)C(=O)NC(CC(C)C)C(=O)NC(Cc1c[nH]c2ccccc12)C(=O)NC(CC(C)C)C(=O)NC(Cc1c[nH]c2ccccc12)C(=O)NCCO)C(C)C)C(C)C)C(C)C (stereo not drawn)	101% (active)
CC(C(=O)O)n1ncn2cccc2c1=O (stereo not drawn)	0.45% (inactive)
CCOc1cc(OCC)cc(C(=O)Nc2ccc(Br)cn2)c1	8.34% (inactive)
O=C(c1ccco1)N1CCN(C(=O)C2(S(=O)(=O)c3ccc(Cl)cc3)CC2)CC1	4.46% (inactive)
CC(=O)N1CCc2cc(Br)cc(S(=O)(=O)Nc3ccc(C)cc3C)c21	-9.66% (inactive)
COc1ccc(CC2(C)OC(c3ccc(C)c([N+](=O)[O-])c3)=NN2C(C)=O)cc1 (stereo not drawn)	-3.14% (inactive)
COc1ccc(CCNC(=O)/C=C\C(=O)O)cc1OC	1.57% (inactive)
CN1CCN(C(=O)c2cc3c(=O)[nH]c4ccccc4c3s2)CC1	-2.02% (inactive)
COc1ccc(C)cc1NC(=O)c1sc2ncn(CC(=O)Nc3ccc(C)c(Cl)c3)c(=O)c2c1C	-0.16% (inactive)
Cc1ccc(-n2ncc3c(NCc4ccco4)ncnc32)c(C)c1	2.13% (inactive)
Clc1ccc(-n2ncc3c(NCc4ccco4)ncnc32)cc1	3.54% (inactive)
CN1CCN(C(CNS(=O)(=O)c2ccccc2)c2cccnc2)CC1 (stereo not drawn)	-1.58% (inactive)
CCC(C)NC(=O)CSc1nnc(-c2ccc(C)cc2)c(-c2ccc(C)cc2)n1 (stereo not drawn)	6.79% (inactive)

Compound	activation
O=C(NCCc1nnc2n1CCN(Cc1ccccc1-c1ccco1)CC2)C1CCCO1 (stereo not drawn)	-0.22% (inactive)
Cc1ccc([N+](=O)[O-])cc1NC(=O)C1C2/C=C\CCCCC21 (stereo not drawn)	0.67% (inactive)
CNS(=O)(=O)c1cc(-c2nnc(NCc3nc4ccccc4[nH]3)c3ccccc23)ccc1C	0.28% (inactive)
CCC(C)NC(=O)c1ccc(-n2c(=S)[nH]c3ccccc3c2=O)cc1 (stereo not drawn)	7.03% (inactive)
CC(C)[C@@H]1NC(=O)[C@@H]2C[C@H](NCc3cn(C)nc3-c3ccccc3)CN2C1=O	-1.25% (inactive)
COC(=O)C1=C(C)NC(=O)NC1c1cc(OC)ccc1OC (stereo not drawn)	0.35% (inactive)
COc1ccc(CCN2C(=O)c3ccc(Oc4ccc(Nc5ncnc6ccccc56)cc4)cc3C2=O)cc1OC	40.5% (active)
CC(=O)Oc1ccccc1N1C(=O)c2cccc([N+](=O)[O-])c2C1=O	28.3% (active)
COc1ccc(-c2nc(Nc3ccccc3F)c3ccccc3n2)cc1OC	8.64% (inactive)
C#CCOc1c(Br)cc(C=O)cc1OC	-0.43% (inactive)
CN(C)c1ccc(CNCCC2CCOC(C)(C)C2)cc1 (stereo not drawn)	0.83% (inactive)
CCc1ccc(C2=CC(c3ccc(OC)c(OC)c3)n3ncnc3N2)cc1 (stereo not drawn)	0.38% (inactive)
Cc1ccc2c(c1)NC(C)(C)c1ssc(=Nc3ccc(S(=O)(=O)Nc4nccc(C)n4)cc3)c1-2	6.63% (inactive)
O=C(Nc1ncc(C(O)(C(F)(F)F)C(F)(F)F)s1)c1ccccc1Cl	-4.3% (inactive)
CCOC(=O)c1c(NC(=O)c2ccc(Cl)cc2Cl)sc(C(=O)Nc2ccccc2F)c1C	-10.1% (inactive)
COc1ccc(/C=c2\sc3ncnn3c2=O)c(OC)c1	1.55% (inactive)
O=C(O)CNC(=O)/C=C/c1ccccc1Cl	-5.28% (inactive)
CC(=O)Nc1ccc(NC(=O)c2sc3ccccc3c2Cl)cc1	1% (inactive)
Cc1ccc(-n2ncc3c(=O)n(CC(=O)Nc4cccc(Cl)c4)cnc32)cc1C	-0.5% (inactive)
O=C(Cn1ncc2c(=O)oc3ccccc3c21)Nc1nc2ccccc2s1	-0.55% (inactive)
COc1ccc(CCNc2ccnc(Nc3ccc(N4CCOCC4)cc3)n2)cc1	28.5% (active)
O=C(CCC(=O)Nc1ccc(F)cc1)N/N=C/c1cccc([N+](=O)[O-])c1	4.76% (inactive)
